Screens deposited in PubChem BioAssay by National Center for Advancing Translational Sciences (NCATS).
GLS inhibitor: blocks human kidney-isoform glutaminase activity; O94925; GLS enzymatic activity, qHTS titration; Potency, µM (doses to about 45.5 µM), actives largely listed as inhibitors; 0.21% of 410,000 active
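Glutamate formation by hKGA was monitored fluorometrically using coupled glutamate oxidase, HRP and Amplex Red. Substrate was added as 1 mM L-glutamine solution; incubation was 30 min at RT after an initial read.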
12-LOX inh: ALOX12 (human) lipoxygenase inhibition | purified 12hLO, xylenol orange hydroperoxide absorbance | Potency, µM (titrated, usually from 108 µM), actives largely listed as inhibitors | 1.1% of 580,000 active | AID 1671190
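Purified human 12hLO at 150 nM in 25 mM Hepes, 0.01% Triton X-100, pH 7.0, preincubated 15 min at room temperature with compound. Reaction started with 40 uM arachidonic acid, 30 min at room temperature. Hydroperoxide measured by Fe-xylenol orange, 573/405 nm absorbance ratio.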
GLP1R ag: GLP-1 receptor (human) agonism; AID 624172; Potency, µM (top dose mostly 45.6 µM), hits mostly activators; 0.007% of 380,000 active; HEK293 GLP-1R CRE-luciferase, luminescence, 4-6 h; cells express a hypersensitive GLP-1R form
Target sequence (P43220 whole entry, looked up): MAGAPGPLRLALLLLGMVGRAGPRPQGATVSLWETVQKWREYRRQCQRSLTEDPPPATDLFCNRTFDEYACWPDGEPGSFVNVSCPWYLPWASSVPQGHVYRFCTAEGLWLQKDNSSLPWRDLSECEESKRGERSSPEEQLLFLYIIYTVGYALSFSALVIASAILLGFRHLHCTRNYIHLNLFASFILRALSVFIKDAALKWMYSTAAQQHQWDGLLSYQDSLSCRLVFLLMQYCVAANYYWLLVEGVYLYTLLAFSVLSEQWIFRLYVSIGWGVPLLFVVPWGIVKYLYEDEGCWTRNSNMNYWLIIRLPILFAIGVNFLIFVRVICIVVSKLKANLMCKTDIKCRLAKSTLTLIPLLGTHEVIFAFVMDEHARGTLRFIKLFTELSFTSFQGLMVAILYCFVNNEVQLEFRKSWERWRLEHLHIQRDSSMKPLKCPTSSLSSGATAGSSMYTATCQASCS
GRP78 ERSR act: induces the endoplasmic reticulum stress response in human glioma cells | U87-MG GRP78 promoter luciferase reporter, 16 h | Potency, µM, hits mostly activators | 0.02% of 420,000 active | AID 602332; also: series mostly up to about 76 µM; nearly all actives have a fitted effect of over 35% in size
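ERSR induction read as luciferase luminescence (Bright-Glo, 10 min at room temperature) in stably transfected human U87-MG glioma cells exposed to compounds for 16 h, using GRP78 as sensor.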
GLP1R inv ag: acts as inverse agonist at human GLP-1 receptor; HEK293 GLP-1R CRE-luciferase, luminescence, 24 h; GLP-1R form is constitutively active; Potency, µM (top dose mostly 38.3 µM), most hits filed as inhibitors; 1.6% of 410,000 active; AID 624417; also: nearly all actives have a fitted effect of over 55% in size
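Readout was luciferase luminescence, measured 12 min after detection reagent at room temperature. Beforehand, GLP-1R reporter HEK293 cells had sat 12 h, then received compounds for 24 hr at 37 deg C.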
PTHR1 ag: PTHR1 (human) receptor agonism; HEK293 GP2 PTHR1 cells, GloSensor cAMP luminescence, 1 h; 0.075% of 410,000 active; Q03431; Potency, µM (top dose mostly 115 µM), hits mostly activators; also: nearly all actives have a fitted effect of over 55% in size
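HEK-293-derived GP2 cells expressing PTHR1 and a GloSensor cAMP reporter, 3,000/well, plated overnight, given luciferin plus IBMX (each 0.5 mM as added) for 1 h at 37 °C, then compound for 1 h at 37 °C. Luminescence was read after 15 min at room temperature.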
A number is an active result; – = inactive; ? = inconclusive; · = not tested or not shown; ! = repeats disagree; [ ] = another dose, or the depositor's remark. Sampled rows, rich in hits. Any-hit rate of the full collection: about 2.3%. Calls follow the shape of the dose curve; as a rule, active = well fitted curve in the direction sought with a large enough effect; inconclusive = small, poorly fitted or top-dose-only effect, or another doubt; inactive = no such curve, though single readings can be large; an effect the other way counts as inactive or inconclusive.

SMILES	GLS inhibitor	12-LOX inh	GLP1R ag	GRP78 ERSR act	GLP1R inv ag	PTHR1 ag
COc1ccc(CN2CCCCCC2)cc1Br	–	1µM	–	–	–	–
CCCCCC(=O)N1C[C@H](O)[C@@H](n2cc(-c3ccc(F)cc3)nn2)C[C@@H]1c1ccc(OC)cc1	–	?	–	–	11µM	–
O=C(C1CCC1)N1c2ccccc2CC1c1noc(C2CCOCC2)n1 (configuration not stated)	·	–	·	·	·	·
Cc1onc(-c2ccccc2Cl)c1C(=O)N1CCN(c2ccccc2)CC1	–	–	–	–	–	–
O=C(Nc1ccc2ccccc2c1)C(C1CC1)n1c(=O)c(-c2cc3ccccc3[nH]2)nc2ccccc21 (configuration not stated)	·	?	·	·	5.01µM	–
O=[n+]1cc(-c2ccccc2)n([O-])c2ccccc21	·	–	·	·	·	·
CC(=O)C1=C(O)C(=O)N(c2ccccn2)C1c1ccc(C)cc1 (configuration not stated)	–	–	–	–	–	–
COc1cc(NC(=S)NCCC(c2ccccc2)c2ccccc2)c(OC)cc1Cl	–	39.8µM	–	–	?	–
O=C(CCNS(=O)(=O)c1ccccc1C(F)(F)F)NCCCSc1ccccc1	–	·	–	–	13µM	–
O=C(O)/C(=C\c1ccc(Cl)c([N+](=O)[O-])c1)c1ccc(S(=O)(=O)N2CCCC2)s1	–	17.8µM	–	–	–	–
Cc1onc(-c2ccccc2)c1C(=O)N/N=C/c1cccc(O)c1	–	–	–	–	–	–
Cc1nc(/N=C(\N)NC(=O)c2ccccc2N)nc2ccccc12	·	–	·	·	·	·
O=C(CSC1CCCCC1)c1ccc(O)cc1O	·	45µM	·	·	·	·
CCN1CSC(=S)N(Cc2ccccc2)C1	–	–	–	–	?	–
Cc1ccc(C(C)C)c(OCC(=O)Nc2ccc3c(c2)nc(CN2CCCC2)n3C)c1	–	–	–	–	10µM	–
Cc1ccc(S(=O)(=O)N2CCCN(S(=O)(=O)c3ccccc3Br)CC2)cc1	–	–	–	–	?	–
CCN(CC)c1ccc(/C=N/N2CCN(Cc3ccccc3)CC2)c(O)c1	–	–	–	–	?	–
Nc1cccc(OCCCc2ccccc2)c1	·	–	·	·	·	·
O=C(CCc1c(-c2ccc(F)cc2)[nH]c2ccccc12)NC1CC1	·	–	·	·	·	·
O=C(Nc1ccc(Cl)c(C(F)(F)F)c1)c1ccc(I)cc1	·	–	·	·	·	·
O=C1C2C(c3ccccc3)CC=CC2C(c2cccc([N+](=O)[O-])c2)N1Cc1ccccc1 (configuration not stated)	·	·	·	–	·	·
Cc1cc(C)cc(Oc2c(C(F)(F)F)oc3cc(OCc4ccccc4)ccc3c2=O)c1	·	–	·	·	·	·
O=c1c2ccccc2nc(SCc2nc(-c3ccccc3)no2)n1-c1ccc(F)cc1	–	·	–	–	3.5µM	–
CN(CCOc1ccc(F)cc1)Cc1ccccc1	–	?	–	–	–	–
O=S(=O)(NC1CCc2ccccc21)c1ccccc1 (configuration not stated)	–	–	–	–	?	–
SMILES	GLS inhibitor	12-LOX inh	GLP1R ag	GRP78 ERSR act	GLP1R inv ag	PTHR1 ag
Cc1ccsc1/C=N/N=C(c1ccccc1)c1ccccc1	·	–	·	·	·	·
Cc1ccc(NC(=O)CSc2ccc(N3CCC(C(=O)N4CCCCC4)CC3)nn2)cc1C	·	–	·	·	·	·
COc1ccc2c(c1)-c1c(ssc1=S)C(C)(C)N2S(=O)(=O)c1ccc(C)cc1	–	?	–	–	2.8µM	–
Cc1sc(NC(=O)CC(C)(C)C)c(C#N)c1C	·	12.6µM	·	·	·	·
C=CCSC1=N/C(=C\C=C\c2ccccc2)C(=O)S1	·	14.1µM	·	·	·	·
CCC(C)SSc1ncc[nH]1 (configuration not stated)	·	19µM	·	·	·	·
Cc1ccccc1CC1CCN(CCCNC(=O)Nc2ccccc2)CC1	–	?	–	–	10µM	–
Cc1cccc(NC(=O)C2CCN(c3nc4ccccc4o3)CC2)c1C	·	–	·	·	·	·
CCCCn1c(=O)c2c(nc(Br)n2Cc2ccccc2)n(C)c1=O	·	–	·	·	·	·
O=[N+]([O-])c1ccc(OC/C=C2\Oc3ccc([N+](=O)[O-])cc3C2N2CCOCC2)cc1 (configuration not stated)	–	–	–	–	?	–
Cc1ccc2c(C)c(C(=O)N3C[C@@H](NS(C)(=O)=O)[C@H](C(C)C)C3)oc2c1	·	–	·	·	·	·
CC(=C/c1ccccc1)/C=N/NC(=O)c1nnn(-c2nonc2N)c1CN1CCC(C)CC1	–	–	–	–	3.98µM	–
COc1cccc(CNc2cnc3ccccc3c2)c1O	–	31.6µM	–	–	?	–
O=C1NC2(CCN(Cc3ccc(F)cc3)CC2)COc2ccccc21	·	–	·	·	·	·
COc1ccc(C2N=C(N)Nc3nc4ccccc4n32)cc1 (configuration not stated)	–	–	·	–	–	50µM
C/C(=N\NC(=S)NCc1ccccc1)c1ccccc1	–	39.8µM	?	–	?	–
O=C(NCc1ccco1)c1sc(=S)n2c1[nH]c(=O)c1ccccc12	?	16µM	–	–	–	–
CCc1ccc(S(=O)(=O)NC(=S)Nc2ccccc2)cc1	–	44.7µM	–	–	–[7.66 µM]	–
CCNNC(=O)C(O)(c1cccc(C)c1)c1cccc(C)c1	–	–	–	–	–	–
O=C(CSc1ccc(Cl)cc1)c1cc2ccccc2oc1=O	·	7.1µM	·	·	·	·
O=C1CCc2cc(-c3csc(NC4CC4)n3)ccc2N1	·	35.5µM	·	·	·	·
CC(C)C1C(=O)N(Cc2cn(Cc3ccco3)nn2)CCS(=O)(=O)N1Cc1ccc(-c2cccc(N(C)C)c2)cc1 (configuration not stated)	–	–	–	–	?	–
N#C/C(=C\c1ccc(O)c(O)c1)C(=O)NCCCc1ccccc1	–	28.2µM!	–	?	?	–
O=C(Oc1cccc2cccnc12)c1cccc([N+](=O)[O-])c1	–	?	–	–	?	–
COc1ccc(C)cc1-n1ccnc1SCC(=O)Nc1nccs1	·	–	·	·	·	·
CCCc1cc(=O)[nH]c(SCC(=O)Nc2sc3c(c2C#N)CCC(C)C3)n1 (configuration not stated)	–	40µM	–	–	?	–
